This is an account of results in article PMC7862700, “An all-to-all approach to the identification of sequence-specific readers for epigenetic DNA modifications on cytosine”.

Assay in all cases: DAPPL (digital affinity profiling via proximity ligation, sequencing); 10 mM Tris-HCl pH 7.5, 50 mM NaCl, 1 mM DTT, 4% glycerol, room temperature, 30 min; GST-TFs on glutathione beads, 16-mer random dsDNA library, 0.1% formaldehyde crosslink after washing; high values mean tight binding
Experiment [1] addresses T1, FLI1 (Homo sapiens, UniProt Q01543 1-452).
T1 sequence: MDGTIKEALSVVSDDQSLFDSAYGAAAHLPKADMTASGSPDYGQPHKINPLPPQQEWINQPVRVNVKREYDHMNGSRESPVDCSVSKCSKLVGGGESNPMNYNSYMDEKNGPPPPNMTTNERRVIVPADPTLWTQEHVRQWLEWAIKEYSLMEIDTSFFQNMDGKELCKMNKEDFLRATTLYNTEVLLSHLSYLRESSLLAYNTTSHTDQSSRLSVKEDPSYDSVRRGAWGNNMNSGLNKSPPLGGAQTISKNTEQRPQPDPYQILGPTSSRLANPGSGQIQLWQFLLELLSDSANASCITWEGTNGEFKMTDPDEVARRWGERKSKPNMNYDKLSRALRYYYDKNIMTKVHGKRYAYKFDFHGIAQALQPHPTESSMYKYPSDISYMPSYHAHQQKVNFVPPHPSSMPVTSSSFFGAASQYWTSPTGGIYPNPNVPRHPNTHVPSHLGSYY
To be noted: protein: recombinant; tags: N-terminal GST; dsDNA, one strand shown. A digest of the protocol:
(§1)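 Beads coated with glutathione captured GST-fused human transcription factors that had been expressed in yeast, and the factors were then given DNA barcodes and pooled with a tag-only sample. The pools were incubated with 200 nmole of a random double-stranded 16-mer DNA library in Tris/NaCl/DTT/glycerol buffer for 30 min at room temperature, washed, crosslinked with 0.1% formaldehyde and proximity-ligated with BsaI/T4 ligase at 37 °C for 1 h. PCR amplification and Illumina NextSeq500 sequencing came last. Binding signal is each hexamer's read frequency for a factor divided by its frequency for the tag-only sample.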

Experiment [2] addresses T2, ELK1 (Homo sapiens, UniProt P19419 1-428).
T2 sequence: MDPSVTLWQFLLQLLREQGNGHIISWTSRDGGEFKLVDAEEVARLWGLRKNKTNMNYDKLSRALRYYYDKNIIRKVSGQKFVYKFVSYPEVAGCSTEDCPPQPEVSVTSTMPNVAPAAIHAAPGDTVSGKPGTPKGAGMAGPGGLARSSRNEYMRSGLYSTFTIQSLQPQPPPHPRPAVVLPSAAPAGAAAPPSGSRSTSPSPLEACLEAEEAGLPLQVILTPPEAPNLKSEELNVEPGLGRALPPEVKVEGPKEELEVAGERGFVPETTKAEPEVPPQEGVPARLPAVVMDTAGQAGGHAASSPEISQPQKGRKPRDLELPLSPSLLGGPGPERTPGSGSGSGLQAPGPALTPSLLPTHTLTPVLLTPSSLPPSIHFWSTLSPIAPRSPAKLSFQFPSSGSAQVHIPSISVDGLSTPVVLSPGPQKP
To be noted: protein: recombinant; tags: N-terminal GST; dsDNA, one strand shown. The gist of the method:
as §1

Experiment [3] has as its target T3, GABPA (Homo sapiens, UniProt Q06546 1-454).
T3 sequence: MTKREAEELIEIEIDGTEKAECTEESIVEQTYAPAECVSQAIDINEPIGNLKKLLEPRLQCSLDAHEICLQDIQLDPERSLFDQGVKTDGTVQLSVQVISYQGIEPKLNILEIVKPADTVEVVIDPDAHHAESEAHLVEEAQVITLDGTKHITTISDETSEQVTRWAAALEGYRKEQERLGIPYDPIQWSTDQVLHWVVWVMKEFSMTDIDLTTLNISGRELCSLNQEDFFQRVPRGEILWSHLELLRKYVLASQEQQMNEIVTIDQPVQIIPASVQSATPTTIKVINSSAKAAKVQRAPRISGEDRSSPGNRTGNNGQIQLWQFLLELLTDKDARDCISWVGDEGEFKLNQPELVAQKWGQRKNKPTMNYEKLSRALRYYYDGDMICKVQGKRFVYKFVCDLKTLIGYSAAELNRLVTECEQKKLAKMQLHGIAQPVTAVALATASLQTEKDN
To be noted: protein: recombinant; tags: N-terminal GST; dsDNA, one strand shown. A digest of the protocol:
as §1

Experiment [4] has as its target ELF1 (Homo sapiens, UniProt P32519 1-619). To be noted: protein: recombinant; tags: N-terminal GST; dsDNA, one strand shown. The gist of the method:
as §1

Experiment [5] concerns the target T4, EHF (Homo sapiens, UniProt Q9NZC4 1-300).
T4 sequence: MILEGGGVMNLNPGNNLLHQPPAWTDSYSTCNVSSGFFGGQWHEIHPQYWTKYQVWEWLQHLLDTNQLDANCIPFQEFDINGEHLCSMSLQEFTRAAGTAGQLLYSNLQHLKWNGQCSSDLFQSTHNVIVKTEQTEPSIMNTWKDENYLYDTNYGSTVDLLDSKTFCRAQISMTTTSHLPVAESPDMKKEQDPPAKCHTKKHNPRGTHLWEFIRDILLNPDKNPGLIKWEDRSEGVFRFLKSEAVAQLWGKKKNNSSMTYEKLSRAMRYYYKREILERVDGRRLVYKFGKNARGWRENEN
Conditions: protein: recombinant; tags: N-terminal GST; dsDNA, one strand shown. The gist of the method: as §1

Experiment [6] concerns the target SPI1 (Homo sapiens, UniProt P17947 1-270). Conditions: protein: recombinant; tags: N-terminal GST; dsDNA, one strand shown. A digest of the protocol:
as §1

The target of experiment [7] is SPIB (Homo sapiens, UniProt Q01892 1-262). To be noted: protein: recombinant; tags: N-terminal GST; dsDNA, one strand shown. The gist of the method:
as §1

The target of experiment [8] is T5, ELK3 (Homo sapiens, UniProt P41970 1-407).
T5 sequence: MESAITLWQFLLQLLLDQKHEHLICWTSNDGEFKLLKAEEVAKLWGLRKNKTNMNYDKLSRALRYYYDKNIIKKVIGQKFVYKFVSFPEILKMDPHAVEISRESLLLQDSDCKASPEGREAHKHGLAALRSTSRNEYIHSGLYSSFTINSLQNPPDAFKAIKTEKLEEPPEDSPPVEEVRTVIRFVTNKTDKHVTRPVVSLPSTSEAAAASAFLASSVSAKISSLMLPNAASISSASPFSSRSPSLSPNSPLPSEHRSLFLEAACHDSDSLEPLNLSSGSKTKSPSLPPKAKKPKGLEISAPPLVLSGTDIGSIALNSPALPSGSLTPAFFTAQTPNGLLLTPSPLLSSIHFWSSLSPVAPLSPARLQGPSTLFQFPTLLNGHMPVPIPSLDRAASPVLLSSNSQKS
Conditions: protein: recombinant; tags: N-terminal GST; dsDNA, one strand shown. The gist of the method:
as §1

Experiment [9] concerns the target T6, FEV (Homo sapiens, UniProt Q99581 1-238).
T6 sequence: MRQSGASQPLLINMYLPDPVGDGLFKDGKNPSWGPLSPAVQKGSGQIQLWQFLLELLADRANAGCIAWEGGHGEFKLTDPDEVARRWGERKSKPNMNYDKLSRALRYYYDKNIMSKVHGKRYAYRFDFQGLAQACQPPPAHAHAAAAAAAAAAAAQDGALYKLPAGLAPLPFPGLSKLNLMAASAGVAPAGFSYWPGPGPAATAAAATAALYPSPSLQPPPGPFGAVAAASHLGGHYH
To be noted: protein: recombinant; tags: N-terminal GST; dsDNA, one strand shown. A digest of the protocol:
as §1

The target of experiment [10] is ETV5 (Homo sapiens, UniProt P41161 1-510). Conditions: protein: recombinant; tags: N-terminal GST; dsDNA, one strand shown. The gist of the method:
as §1

Experiment [11] has as its target HSF1 (Homo sapiens, UniProt Q00613 1-529). Conditions: protein: recombinant; tags: N-terminal GST; chain copies: 3; dsDNA, one strand shown. A digest of the protocol:
as §1

The target in experiment [12] is T7, SPIC (Homo sapiens, UniProt Q8N5J4 1-248).
T7 sequence: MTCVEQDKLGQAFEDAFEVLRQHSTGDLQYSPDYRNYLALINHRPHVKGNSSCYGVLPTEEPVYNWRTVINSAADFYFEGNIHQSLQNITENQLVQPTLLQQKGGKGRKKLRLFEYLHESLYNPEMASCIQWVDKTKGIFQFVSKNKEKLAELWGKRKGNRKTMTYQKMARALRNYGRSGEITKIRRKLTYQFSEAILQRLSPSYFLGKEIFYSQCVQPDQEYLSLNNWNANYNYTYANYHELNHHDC
Conditions: protein: recombinant; tags: N-terminal GST; dsDNA, one strand shown. The gist of the method: as §1

The target in experiment [13] is ELF4 (Homo sapiens, UniProt Q99607 1-663). To be noted: protein: recombinant; tags: N-terminal GST; dsDNA, one strand shown. The gist of the method:
as §1

For experiment [14], the target named is T8, ELK4 (Homo sapiens, UniProt P28324-2 1-405).
T8 sequence: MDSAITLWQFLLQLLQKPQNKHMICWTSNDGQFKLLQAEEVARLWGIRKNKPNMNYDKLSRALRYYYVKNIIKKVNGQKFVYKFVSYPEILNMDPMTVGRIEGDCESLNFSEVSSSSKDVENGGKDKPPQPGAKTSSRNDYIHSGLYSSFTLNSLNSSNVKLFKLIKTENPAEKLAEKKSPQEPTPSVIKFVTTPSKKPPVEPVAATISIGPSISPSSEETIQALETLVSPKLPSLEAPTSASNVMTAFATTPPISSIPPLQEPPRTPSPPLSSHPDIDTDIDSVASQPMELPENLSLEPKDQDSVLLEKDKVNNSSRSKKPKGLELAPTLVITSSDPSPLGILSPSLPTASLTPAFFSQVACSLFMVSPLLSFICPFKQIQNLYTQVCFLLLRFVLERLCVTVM
To be noted: protein: recombinant; tags: N-terminal GST; dsDNA, one strand shown. The gist of the method: as §1

Experiment [15] has as its target CRX (Homo sapiens, UniProt O43186 1-299). To be noted: protein: recombinant; tags: N-terminal GST; dsDNA, one strand shown. The gist of the method: as §1
In experiment [16] the target is ETV1 (Homo sapiens, UniProt P50549 1-477). Conditions: protein: recombinant; tags: N-terminal GST; dsDNA, one strand shown. A digest of the protocol:
as §1

ETV5, sequence (P41161 whole entry): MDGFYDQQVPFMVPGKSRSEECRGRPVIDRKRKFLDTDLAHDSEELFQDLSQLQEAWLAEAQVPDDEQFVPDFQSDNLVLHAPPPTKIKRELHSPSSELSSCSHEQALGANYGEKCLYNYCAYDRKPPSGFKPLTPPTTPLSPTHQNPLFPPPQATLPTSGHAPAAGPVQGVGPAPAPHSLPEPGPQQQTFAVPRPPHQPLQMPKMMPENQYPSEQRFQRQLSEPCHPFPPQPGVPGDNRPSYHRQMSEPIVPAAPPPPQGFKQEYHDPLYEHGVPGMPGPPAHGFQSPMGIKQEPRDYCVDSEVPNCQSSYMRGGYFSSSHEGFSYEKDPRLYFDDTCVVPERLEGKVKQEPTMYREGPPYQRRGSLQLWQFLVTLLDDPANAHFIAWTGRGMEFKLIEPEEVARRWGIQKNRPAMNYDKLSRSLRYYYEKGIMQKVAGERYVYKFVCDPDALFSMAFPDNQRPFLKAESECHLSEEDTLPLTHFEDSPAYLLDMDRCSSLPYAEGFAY
ETV1, sequence (P50549 whole entry): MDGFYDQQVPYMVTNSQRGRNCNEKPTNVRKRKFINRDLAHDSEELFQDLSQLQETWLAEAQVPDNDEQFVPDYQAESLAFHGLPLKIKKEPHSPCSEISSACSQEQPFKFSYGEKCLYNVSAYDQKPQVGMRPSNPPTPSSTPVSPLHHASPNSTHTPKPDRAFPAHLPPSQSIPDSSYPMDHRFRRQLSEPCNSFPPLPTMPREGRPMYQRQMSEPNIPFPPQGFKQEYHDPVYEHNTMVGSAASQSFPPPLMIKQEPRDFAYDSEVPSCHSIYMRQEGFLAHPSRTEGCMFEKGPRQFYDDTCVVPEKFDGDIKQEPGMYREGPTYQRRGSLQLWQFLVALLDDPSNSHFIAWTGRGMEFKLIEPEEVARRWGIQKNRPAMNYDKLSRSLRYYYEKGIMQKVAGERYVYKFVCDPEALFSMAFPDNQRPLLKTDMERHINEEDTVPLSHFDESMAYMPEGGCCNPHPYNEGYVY
CRX, sequence (O43186 whole entry): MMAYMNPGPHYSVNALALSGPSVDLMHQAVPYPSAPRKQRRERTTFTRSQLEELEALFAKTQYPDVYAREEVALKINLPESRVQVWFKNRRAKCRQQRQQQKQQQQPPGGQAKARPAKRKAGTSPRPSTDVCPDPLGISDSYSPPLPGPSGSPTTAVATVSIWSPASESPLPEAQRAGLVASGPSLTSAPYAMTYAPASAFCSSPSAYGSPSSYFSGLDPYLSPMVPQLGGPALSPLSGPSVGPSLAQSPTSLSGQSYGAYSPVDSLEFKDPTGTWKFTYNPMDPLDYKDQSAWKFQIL
ELF4, sequence (Q99607 whole entry): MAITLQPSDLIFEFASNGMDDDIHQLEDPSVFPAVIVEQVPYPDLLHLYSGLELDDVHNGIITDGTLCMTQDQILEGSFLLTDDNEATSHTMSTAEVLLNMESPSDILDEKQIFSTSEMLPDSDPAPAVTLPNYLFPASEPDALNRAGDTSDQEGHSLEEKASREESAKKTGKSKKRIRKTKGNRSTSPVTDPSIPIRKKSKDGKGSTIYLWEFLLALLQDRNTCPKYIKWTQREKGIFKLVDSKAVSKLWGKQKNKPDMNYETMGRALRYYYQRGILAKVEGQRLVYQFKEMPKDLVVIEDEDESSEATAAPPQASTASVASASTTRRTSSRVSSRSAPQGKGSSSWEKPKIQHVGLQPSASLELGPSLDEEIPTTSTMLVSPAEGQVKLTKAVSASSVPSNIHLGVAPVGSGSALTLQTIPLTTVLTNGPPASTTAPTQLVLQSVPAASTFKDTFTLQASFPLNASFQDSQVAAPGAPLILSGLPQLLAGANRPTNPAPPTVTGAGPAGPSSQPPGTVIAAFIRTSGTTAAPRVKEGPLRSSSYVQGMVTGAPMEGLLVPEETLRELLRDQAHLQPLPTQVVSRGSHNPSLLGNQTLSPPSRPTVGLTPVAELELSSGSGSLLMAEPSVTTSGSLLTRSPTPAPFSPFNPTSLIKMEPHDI
ELF1, sequence (P32519 whole entry): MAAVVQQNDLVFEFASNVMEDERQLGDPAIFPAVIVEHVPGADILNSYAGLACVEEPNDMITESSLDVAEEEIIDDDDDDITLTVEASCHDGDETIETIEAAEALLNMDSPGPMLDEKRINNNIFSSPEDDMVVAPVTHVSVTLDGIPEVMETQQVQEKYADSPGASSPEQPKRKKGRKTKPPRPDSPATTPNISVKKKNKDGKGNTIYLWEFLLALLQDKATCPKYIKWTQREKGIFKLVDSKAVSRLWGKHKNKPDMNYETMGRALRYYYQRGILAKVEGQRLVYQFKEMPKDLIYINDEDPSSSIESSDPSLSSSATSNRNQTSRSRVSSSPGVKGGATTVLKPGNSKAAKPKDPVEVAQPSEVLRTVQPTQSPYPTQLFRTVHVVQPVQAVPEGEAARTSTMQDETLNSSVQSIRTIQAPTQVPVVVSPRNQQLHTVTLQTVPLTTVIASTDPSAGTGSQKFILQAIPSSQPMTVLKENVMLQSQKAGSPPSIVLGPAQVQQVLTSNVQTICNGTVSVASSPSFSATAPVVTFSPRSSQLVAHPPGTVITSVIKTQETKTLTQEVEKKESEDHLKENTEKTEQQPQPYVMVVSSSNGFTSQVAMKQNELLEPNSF
HSF1, sequence (Q00613 whole entry): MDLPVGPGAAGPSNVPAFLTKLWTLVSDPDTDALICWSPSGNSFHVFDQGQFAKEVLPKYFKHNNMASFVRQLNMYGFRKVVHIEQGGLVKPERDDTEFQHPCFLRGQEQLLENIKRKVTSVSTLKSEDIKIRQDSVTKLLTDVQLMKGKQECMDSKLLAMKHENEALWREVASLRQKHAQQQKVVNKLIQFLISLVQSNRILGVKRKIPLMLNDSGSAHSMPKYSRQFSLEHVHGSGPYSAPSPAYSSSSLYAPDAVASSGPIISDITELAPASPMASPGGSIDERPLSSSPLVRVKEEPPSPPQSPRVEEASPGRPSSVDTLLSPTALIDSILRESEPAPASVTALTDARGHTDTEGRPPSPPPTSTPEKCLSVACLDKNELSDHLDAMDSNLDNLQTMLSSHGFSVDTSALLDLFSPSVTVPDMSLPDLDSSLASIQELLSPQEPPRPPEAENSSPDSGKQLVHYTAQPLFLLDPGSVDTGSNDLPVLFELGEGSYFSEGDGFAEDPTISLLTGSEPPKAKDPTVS
SPIB, sequence (Q01892 whole entry): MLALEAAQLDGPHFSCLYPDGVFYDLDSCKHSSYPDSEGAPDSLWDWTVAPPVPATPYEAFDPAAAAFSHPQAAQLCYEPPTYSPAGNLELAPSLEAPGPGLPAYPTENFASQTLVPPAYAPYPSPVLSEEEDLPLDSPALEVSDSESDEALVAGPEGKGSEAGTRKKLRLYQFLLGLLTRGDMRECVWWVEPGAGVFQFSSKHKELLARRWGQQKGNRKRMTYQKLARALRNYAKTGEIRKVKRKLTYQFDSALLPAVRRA

For TGATCG, the binding signal in [1] is 1 fold enrichment (6-mer frequency, TF over GST control); in experiment [2], 1 fold enrichment (6-mer frequency, TF over GST control); in experiment [3], 1.03 fold enrichment (6-mer frequency, TF over GST control); in experiment [4] it was 1.03 fold enrichment (6-mer frequency, TF over GST control); in experiment [5] it was 1.13 fold enrichment (6-mer frequency, TF over GST control); in experiment [6], 1.03 fold enrichment (6-mer frequency, TF over GST control). For the same sequence, the binding signal in experiment [7] was 1.12 fold enrichment (6-mer frequency, TF over GST control); in [8], 1.17 fold enrichment (6-mer frequency, TF over GST control); in experiment [9], 1.01 fold enrichment (6-mer frequency, TF over GST control); in experiment [10] it was 1.03 fold enrichment (6-mer frequency, TF over GST control); in experiment [11] it was 1.18 fold enrichment (6-mer frequency, TF over GST control); in experiment [12], 1.11 fold enrichment (6-mer frequency, TF over GST control). The binding signal in [13] was 1.05 fold enrichment (6-mer frequency, TF over GST control); in experiment [14], 1.13 fold enrichment (6-mer frequency, TF over GST control); in experiment [15], 1.21 fold enrichment (6-mer frequency, TF over GST control); in [16], 1.09 fold enrichment (6-mer frequency, TF over GST control).
